High-throughput results (PubChem BioAssay)
The full list was thinned out, with hits kept by preference.
Cruzain inh Det = cruzain (T. cruzi) inhibition with detergent. P25779. purified cruzain, Z-FR-AMC fluorescence, 0.01% Triton. Potency, µM, without a hit: max response, negative = inhibition, usual class: inhibitors. 0.43% of 200,000 active;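 further: potency means the concentration at half of the fitted maximal effect; plate controls were neutral wells for no effect and buffer without enzyme for full effect; nearly all actives have a fitted effect of over 40% in size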
Target sequence (P25779 123-467 limits assumed): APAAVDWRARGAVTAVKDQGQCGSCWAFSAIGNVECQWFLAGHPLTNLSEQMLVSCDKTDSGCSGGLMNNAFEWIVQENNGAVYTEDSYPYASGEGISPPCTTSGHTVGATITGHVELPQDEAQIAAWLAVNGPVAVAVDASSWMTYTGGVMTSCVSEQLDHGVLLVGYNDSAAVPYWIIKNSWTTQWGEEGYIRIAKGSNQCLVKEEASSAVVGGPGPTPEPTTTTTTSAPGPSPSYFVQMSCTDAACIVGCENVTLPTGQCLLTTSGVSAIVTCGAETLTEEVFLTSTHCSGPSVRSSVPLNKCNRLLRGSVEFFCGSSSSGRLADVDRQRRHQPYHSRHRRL
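Detergent-containing arm of a paired screen for aggregation-based inhibition: 0.01% Triton X-100 present. Cruzain at 1.5 nM cleaved 2 uM Z-FR-AMC at pH 5.5 with 5 mM DTT; AMC fluorescence gain over 60 s measured activity.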
NS1 function inh = influenza NS1 inhibition | 0.4% of 270,000 active | Potency, µM (highest dose often 46.1 µM), for inactives: top-dose activity, positive = more growth; calls by dose curve; further: potency means the concentration at half of the fitted maximal effect; actives are rising curves; nearly all actives have a fitted effect of over 50% in size
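S. cerevisiae expressing influenza A NS1, grown in glucose, washed, then diluted 1:100 into pH 6.0 -URA galactose medium with 23 nl compound. Growth recovery read as OD600; NS1-free strain serves as control.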
Cruzain noTriton = inhibitors of Trypanosoma cruzi cruzain without detergent. Potency, µM, for the others: max response, negative = inhibition, usual class: inhibitors. purified cruzain, Z-FR-AMC fluorescence, no detergent. AID 1476. P25779. 2.3% of 200,000 active;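 further: potency means the concentration at half of the fitted maximal effect; plate controls were enzyme without inhibitor for no effect and buffer without enzyme for full effect; nearly all actives have a fitted effect of over 40% in size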
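Detergent-free condition (0.00005% Triton X-100) in acetate buffer pH 5.5 with DTT. 1.5 nM enzyme and compound were pre-mixed 15 min, then 2 uM Z-FR-AMC substrate added; reaction progress from fluorescence change between first and third reads (60 s).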
Flu NS1 inh = validation of influenza NS1 protein function inhibitors; influenza NS1 function cell assay, 15-point titration; shares compounds with NS1 function inh; activity change, negative = inhibition, % at 32.9 µM; 1,400 tested, under 10 active; calls by dose curve; further: 0% is about no effect
PR8 titer = influenza NS1 inhibitors: inhibition of influenza A/PR/8/34 replication; shares compounds with NS1 function inh; MDCK infected influenza A/PR/8/34, virus titer TCID50; active compounds read low; virus titer (log TCID50), log10 TCID50 at 5 µM; 30% of 95 active; call rule not given here
Numbers without * were called inactive; ? = inconclusive; · = not tested or not shown; ! = not active in a repeat. Unless noted, the call rests on the fitted dose curve; in most records, active means well fitted curve in the direction sought with a large enough effect; inconclusive means small, poorly fitted or top-dose-only effect, or another doubt; inactive means no such curve, though single readings can be large; an effect the other way counts as inactive or inconclusive.

SMILES	Cruzain inh Det	NS1 function inh	Cruzain noTriton	Flu NS1 inh	others
COc1ccc(C)cc1NC(=O)C(Sc1nnc(-c2cccs2)o1)c1ccccc1 (stereo not given)	-5%	11µM*	?	-26
OC(CNCC1CCCO1)Cn1c2ccc(Cl)cc2c2cc(Cl)ccc21 (stereo not given)	-4%	-125%	?	·
Cc1cc(C(=O)N/N=C/C(Cl)=C/c2ccccc2)c(C)o1	·	-4%	·	·
COc1ccc(S(=O)(=O)n2nc(-c3ccco3)nc2NCc2ccc(OC)c(OC)c2)cc1	-6%	·	?	·
O=C(Cc1cc(=O)[nH][nH]1)N/N=C/C=C/c1ccccc1	-3%	5µM*!	-11%	33
COCCN1CCn2c(nc3cc(NC(=O)c4ccc(OC)cc4)ccc32)C1	-9%	13µM*	-9%	13	PR8 titer=8.3
CCOc1cc(/C=C2\N=C(C)OC2=O)cc(Br)c1OCC(=O)OC	2%	?	-4%	-35
CCOC(=O)N1CCc2c(sc(NCc3ccc(OC)c(Br)c3)c2C(=O)Nc2cc(OC)ccc2OC)C1	-13%	·	?	·
CC(C)(C)c1ccc(S(=O)(=O)/C=C/C#N)cc1	-2%	-36%	8%	·
COC(=O)[C@H]1C(=O)[C@H](C(=O)OC)[C@@H]2CC[C@H]1N2C	-1%	-3%	-1%	·
O=C(CSc1nc2ccccc2c(=O)n1-c1ccc(F)cc1)Nc1cc(S(=O)(=O)N2CCOCC2)ccc1Cl	-1%	13µM*	?	6
CCOC(=O)N1CCC(c2nc(C)sc2C(=O)O)CC1	6%	?	-10%	-3
O=C(c1cc(-c2cccs2)nc2ccccc12)N1CCN(S(=O)(=O)c2ccccc2)CC1	-4%	?	?	·
O=C1N/C(=N/N=C/c2ccccc2)SC1(c1ccccc1)c1ccccc1	1%	14µM*	4µM*	2
COc1ccc(-n2c(=O)c(-c3ccccc3)nc3cnc(N4CCOCC4)nc32)cc1	-1%	·	-2%	·
COc1ccc(-c2cc(C(=O)Nc3cc(C)n(Cc4ccc(Cl)cc4)n3)no2)cc1OC	2%	5µM*	?	-1
COc1ccc(NC(=O)c2ccccc2NC(=O)CSc2ccccc2)cc1	-1%	-3%	-19%	·
COc1cc(OC)cc(C(=O)Nc2ccc(-c3nc4ccccc4o3)cc2)c1	-5%	-51%	?	·
COc1ccc(OC2C(=O)N(c3ccc(C)c(C)c3)C2c2ccc(OC)c(OC)c2)cc1 (stereo not given)	0%	?	?	·
COc1ccccc1C(=O)NC1(C(F)(F)F)C(=O)NC(C)=C1C#N (stereo not given)	-2%	·	-1%	·
CC(=O)c1cc(-c2ccccc2)n(CC(=O)NCc2ccccc2C)c1C	1%	·	3%	·
OCCN(CCO)c1ccc(C(c2ccc(Cl)cc2)c2ccc(N(CCO)CCO)cc2Cl)c(Cl)c1	-2%	14µM*	?	8
O=C(CSc1nc2ccccc2[nH]1)N1c2ccccc2Sc2ccccc21	-6%	-15%	-3%	·
COCCn1c(=O)c(-c2ccc(F)cc2)nc2cnc(N(C)C)nc21	-2%	·	17%	·
COc1ccc(NC(=O)CSc2nnc(C3CC3)n2-c2ccccc2)cc1	5%	-3%	-4%	·
SMILES	Cruzain inh Det	NS1 function inh	Cruzain noTriton	Flu NS1 inh	others
O=C(CS(=O)(=O)c1nc(-c2ccc(Cl)cc2)cn1-c1ccccc1)Nc1cccc(Cl)c1	?	·	-17%	·
O=[N+]([O-])c1ccc(N(c2ccccc2)c2ccccc2)cc1	0%	?	?	?
O=C(Nn1c(SCc2cccc([N+](=O)[O-])c2)nc2ccccc2c1=O)c1ccccc1	-5%	14µM*	-74%	-7
CCOC(=O)/C(Sc1nc(-c2ccccc2)cc(-c2ccccc2)c1C#N)=C(\C)O	·	4%	·	·
COc1ccc2[nH]cc(CCNc3ncncc3-c3ccoc3)c2c1	-1%	·	-2%	·
CC(C)Cc1nnc(NC(=O)CCC(=O)N2CCN(c3ccccn3)CC2)s1	-4%	-2%	-11%	·
O=S(=O)(N/N=C\c1cn(-c2ccccc2)nc1-c1ccccc1)c1ccccc1	-3%	-6%	?	·
COc1cccc(N2CCN(C(=O)CCc3c(C)nc4c(c3C)c(=O)n(C)c(=O)n4C)CC2)c1	2%	·	2%	·
Cc1ccc(CN2CCCn3nc(C(=O)NCCc4ccc(Cl)cc4)cc3C2=O)cc1	-3%	·	5%	·
CC1CCN(C(=O)Cn2c(=O)oc3ccccc32)CC1	-1%	3.5µM*	-6%	-2
N#CCCn1c(=O)c(-c2cccs2)nc2cnc(OCc3ccccc3)nc21	2%	·	1%	·
CN(C)S(=O)(=O)c1ccc(C(=O)OCC(=O)c2ccc3c(c2)NC(=O)CO3)cc1	·	0%	·	·
O=c1cc(-c2ccc(O)c(-c3c(O)cc(O)c4c(=O)cc(-c5ccc(O)cc5)oc34)c2)oc2cc(O)cc(O)c12	-13%	10µM*	-12%	26
CC(=O)Oc1ccc(/C=C2/C(=O)N(c3ccccc3)N=C2C)cc1	·	4%	·	·
Cc1nc2nc(SCC(=O)NCc3ccccc3)nn2c(C)c1Cc1ccccc1Cl	-7%	·	5%	·
CC(=O)Nc1ccc(NC(=O)c2ncoc2-c2ccco2)cc1	-4%	·	-8%	·
COCCCNC(=O)C(=O)NCC(c1ccc2c(c1)OCO2)N1CCOCC1 (stereo not given)	1%	·	8%	·
CC12CCC(C(=O)N(CSC(=S)N/N=C\c3ccccc3Cl)C1=O)C2(C)C (stereo not given)	3%	10µM*	16µM*	?	PR8 titer=6.5*
COc1ccc(-c2noc(CSc3nc4ccccc4c(=O)n3-c3ccccc3)n2)cc1OC	-1%	8%	12%	·
COc1cccc(-c2nc(SCc3cccc(Br)c3)n3[nH]c(=O)cc3n2)c1	0%	·	4%	·
COc1ccc(CNC(=S)N/N=C/c2ccc(OC)c(OC)c2)cc1	-6%	4%	10%	·
Cc1ccc(C(=O)c2sc3nsc(C)c3c2N)cc1	-4%	5%	-5%	·
COc1ccc(C2C(C(=O)c3sc(C)nc3C)=C(O)C(=O)N2CCCn2ccnc2)cc1 (stereo not given)	·	2%	·	·
COc1ccc(CNc2ncnc3ccc(-c4ccc(N(C)C)cc4)cc23)c(OC)c1	-1%	·	?	·
CCCC(=O)N(Cc1cc(=O)[nH]c2ccccc12)c1ccccc1C	·	-1%	·	·
O=[N+]([O-])c1cccc(-c2ccc(/C=N/NC(=S)Nc3cccc(F)c3)o2)c1	·	7%	·	·
O=C(CC1NCCNC1=O)Nc1ccc2c(c1)OCO2 (stereo not given)	1%	1.1µM*	-3%	6
Cc1cc(C)cc(Nc2cc(C(=O)NCc3ccccc3)c3ccccc3n2)c1	-11%	·	4%	·
O=C1OC(=O)c2ccccc21	3%	·	-7%	·
